Experiment in all cases: PBM binding z-score (relative to random genomic background probes); higher = stronger binding; sequences stand for … in GC…GCGATTGACAGCGTAGAATGAAGG
For assay [1], the system named is FXR:RXRa (NR concentration 270 nM, RXRa partner concentration 90 nM). A digest of the protocol: (§1)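 Ligand-free nuclear receptor dimers were bound for 1 h to custom Agilent 4×180K protein-binding microarrays. Detection used antibodies against each partner (one per run). Binding z-scores rest on regression-normalized fluorescence, with random background probes as the reference.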

Assay [2] concerns LXRa:RXRa (NR concentration 270 nM, RXRa partner concentration 90 nM). The method, boiled down: as §1
The test system of assay [3] is LXRa homodimer (NR concentration 270 nM). A digest of the protocol:
as §1

Assay [4] deals with LXRb:RXRa (NR concentration 270 nM, RXRa partner concentration 90 nM). The method, boiled down: as §1
The test system of assay [5] is LXRb homodimer (NR concentration 270 nM). The method, boiled down:
as §1

In assay [6] the test system is PPARa:RXRa (NR concentration 270 nM, RXRa partner concentration 90 nM). The method, boiled down:
as §1

Assay [7] deals with PPARg:RXRa (NR concentration 180 nM, RXRa partner concentration 90 nM). A digest of the protocol:
as §1

Assay [8] concerns PPARg:RXRa 270nM:90nM, anti-RXR (NR concentration 270 nM, RXRa partner concentration 90 nM). A digest of the protocol:
as §1

In assay [9] the test system is PPARg:RXRa 30nM:10nM, anti-RXR (NR concentration 30 nM, RXRa partner concentration 10 nM). The method, boiled down:
as §1

Assay [10] relates to PPARg:RXRa 90nM:30nM, anti-RXR (NR concentration 90 nM, RXRa partner concentration 30 nM). A digest of the protocol:
as §1

In assay [11] the test system is PPARg:RXRa DBDmut IVT, anti-RXR (DBD mutation: RXRa K156A/R161A, NR concentration 270 nM, RXRa partner concentration 90 nM). The method, boiled down: as §1
In assay [12] the test system is PPARg:RXRa IVT, anti-PPARg (NR concentration 270 nM, RXRa partner concentration 90 nM). A digest of the protocol:
as §1

Assay [13] concerns PPARg DBDmut:RXRa IVT, anti-PPARg (DBD mutation: PPARg1 K132A/R137A, NR concentration 270 nM, RXRa partner concentration 90 nM). A digest of the protocol:
as §1

In assay [14] the test system is PPARg DBDmut IVT, anti-PPARg (DBD mutation: PPARg1 K132A/R137A, NR concentration 270 nM). The method, boiled down:
as §1

In assay [15] the test system is PPARg homodimer (NR concentration 180 nM). The method, boiled down: as §1
For assay [16], the system named is PXR:RXRa (NR concentration 270 nM, RXRa partner concentration 90 nM). A digest of the protocol: as §1
In assay [17] the test system is PXR homodimer (NR concentration 270 nM). A digest of the protocol:
as §1

In assay [18] the test system is RARa:RXR (NR concentration 270 nM, RXRa partner concentration 90 nM). A digest of the protocol:
as §1

In assay [19] the test system is RARa homodimer (NR concentration 270 nM). A digest of the protocol:
as §1

Assay [20] concerns RARb:RXRa (NR concentration 270 nM, RXRa partner concentration 90 nM). The method, boiled down:
as §1

With GCGACTGGGGCGTCAGCAGGTTACCATAACTTAA, the PBM binding z-score in assay [1] is -0.381; in assay [2] it was -0.378; in assay [3], -0.324; in assay [4] it was 0.262; in assay [5], -1.19; in assay [6], 0.425. The PBM binding z-score in assay [7] is 0.0029; in [8], -0.411; in assay [9], -0.842; in assay [10] it was -0.965; in assay [11], 0.993; in assay [12], 0.504. Also, the PBM binding z-score in assay [13] was -1.26; in assay [14], -0.889; in [15], -0.668; in [16], -0.181; in [17], -0.71; in assay [18], 0.206. Also, the PBM binding z-score is -1.15 in [19] and 0.327 in [20].
As to GCTGCTAGGTCAGGTTAGTCAGCTAACGGGTACG, the PBM binding z-score is 1.16 in [1]; 0.852 in assay [2]; -0.246 in [3]; 0.282 in [4]; -0.367 in [5]; 1.51 in [6]. Moreover, the PBM binding z-score is 0.774 in [7]; 1.17 in assay [8]; -0.493 in assay [9]; 0.602 in [10]; 2.9 in assay [11]; 2.42 in assay [12]. For the same sequence, the PBM binding z-score in [13] is -0.896; in [14], -1.02; in assay [15], 0.349; in assay [16], 0.128; in assay [17], -0.498; in assay [18] it was 0.677. The PBM binding z-score is -0.907 in assay [19] and 3.29 in [20].
For the sequence TAGCCTAGGTCATTCAGGGGCCAGTACAGAAAGC, the PBM binding z-score in [1] stood at 4.86; in [2], 4.11; in assay [3], 0.86; in [4], 3.16; in assay [5], 0.986; in assay [6] it was 3.6. The PBM binding z-score in [7] came out at 2.29; in [8], 2.39; in assay [9] it was 0.132; in assay [10], 1.25; in assay [11], 1.84; in [12], 2.77. The PBM binding z-score in assay [13] is -0.186; in assay [14], 0.258; in assay [15] it was 1.6; in assay [16], 2.52; in assay [17], -0.228; in assay [18] it was 3.86. In addition, the PBM binding z-score in assay [19] was -0.153; in [20], 3.9.
Regarding TGTCAAAGTTCAATGGTAACGTAAGTATCCACAC, the PBM binding z-score in assay [1] came to 5.2; in [2], 5.16; in [3], 2.81; in assay [4], 3.03; in [5], 0.934; in [6], 4.31. Also, the PBM binding z-score is 6.86 in assay [7]; 6.53 in [8]; 4.18 in [9]; 6.12 in assay [10]; -0.339 in [11]; 3.53 in assay [12]. In addition, the PBM binding z-score in assay [13] worked out at 0.89; in assay [14], 1.61; in [15], 2.42; in assay [16] it was 3.89; in assay [17], 2.86; in assay [18], 2.38. The PBM binding z-score came to 1.11 in assay [19] and 4.58 in assay [20].
With GTACCAAGGTGATTAGGTCGTTGATGAGTAGGCG, the PBM binding z-score in assay [1] was 0.478; in assay [2] it was 0.469; in assay [3] it was 0.085; in [4], 0.0701; in [5], -0.428; in assay [6], 0.886. Moreover, the PBM binding z-score in assay [7] was 0.547; in assay [8], 0.741; in assay [9], -0.00723; in assay [10] it was 0.0201; in assay [11], 1.26; in [12], 1.63. Further, the PBM binding z-score was 0.301 in [13]; -0.28 in assay [14]; 1.06 in assay [15]; 0.265 in [16]; 0.198 in assay [17]; 0.753 in assay [18]. For the same sequence, the PBM binding z-score was 0.341 in assay [19] and 1.1 in assay [20].
As for TCTTGTAGATCAGCAGGTTAAGATAGCTGGCCAA, the PBM binding z-score in assay [1] is -0.0531; in assay [2], 0.217; in [3], -0.176; in assay [4], 0.312; in [5], -0.375; in [6], 0.692. In addition, the PBM binding z-score is -0.179 in [7]; 1.28 in [8]; 2.71 in assay [9]; 1.95 in assay [10]; 1.75 in [11]; 0.446 in assay [12]. For the same sequence, the PBM binding z-score in assay [13] is 0.0165; in [14], 0.121; in assay [15], 0.155; in [16], 0.31; in assay [17], -0.37; in assay [18] it was 0.429. Further, the PBM binding z-score in assay [19] is -0.336; in assay [20], 0.168.
As for GGAACGAGGGCATTCGAGTTGATAGTATGGCGAT, the PBM binding z-score in assay [1] was 1.62; in assay [2], 1.71; in assay [3], -0.324; in assay [4], 0.436; in [5], -0.544; in [6] it was 1.62. Further, the PBM binding z-score in [7] was determined as 1.13; in assay [8] it was 1.22; in assay [9], 0.197; in assay [10] it was 0.753; in [11], 3; in assay [12], 2.29. Further, the PBM binding z-score in assay [13] is -0.142; in assay [14], -0.408; in assay [15], -0.115; in [16] it was 4.11; in assay [17] it was 1.45; in [18] it was 0.744. The values for the PBM binding z-score in assay [19] and in [20] were 0.0734 and 1.98, respectively.

Values taken from the supplement of paper PMC6555819.
